“And” between values parts separate entries of the source, which are not always exact repeats. Equal entries are not always repeated. The panel holds about 79,000 compounds, 15% with a hit somewhere; the sample as a whole holds those more often. Values without a mark were called inactive. The source made the active and inactive calls. Cut-off read from the data, not from the text of the source: active = growth inhibition above about 70%; inactive = the rest.
Assay: NCI Yeast Anticancer Drug Screen. Data for the mec2-1 strain (AID 157)
Conditions: S. cerevisiae mec2-1 strain, active compounds read high
Protocol: Growth inhibition of yeast strains with defined genetic alterations is measured as a screen for potential anti-cancer activity. Selected strains with alterations in DNA damage repair or cell cycle control were exposed to compounds and growth inhibition was measured relative to vehicle treated controls. The strain used in this assay is mec2-1

[1] = at 5.0 µM (retest, dose inferred, filed as 0.5)
[2] = at 50.0 µM (retest, dose inferred, filed as 5.0)

| Compound | growth inhibition [1] [%] | growth inhibition [2] | growth inhibition (at 50.0 µM) |
| --- | --- | --- | --- |
| CCCc1nc2ccccc2c(=O)n1/N=C/c1ccccc1O | -1 | -1% | 47.9% |
| CC[C@@H](C(=O)[C@@H](C)[C@@H](O)[C@H](C)CCc1ccc(C)c(O)c1C(=O)O)[C@H]1O[C@](CC)([C@H]2CC[C@](O)(CC)[C@H](C)O2)C[C@@H]1C | 48 | 98% (active) | 92% (active) |
| CC(C)(C)CC(C)(C)c1ccc(O)c(Cl)c1 | -3 | 90% (active) | 76.5% (active) |
| CCCCCCCCCCS(=O)(=O)Nc1ccc(C(=O)NN)cc1 | 29 | 48% | 71% (active) |
| CC/C(=C(/CC)c1ccc(O)cc1)c1ccc([O-])cc1.CC/C(=C(/CC)c1ccc(O)cc1)c1ccc([O-])cc1.O=C([CH-]C(=O)c1ccccc1)c1ccccc1.O=C([CH-]C(=O)c1ccccc1)c1ccccc1.[Ti+4] | 60 | 97% (active) | 92% (active) |
| O=Cc1cc(-c2ccccc2)n(-c2ccccc2)c1-c1ccccc1 | 2 | -3% | 22.2% |
| Nc1ccc(-c2ccc(N)cc2S(=O)(=O)O)c(S(=O)(=O)O)c1 | 0 | -5% | -14.2% |
| O=C(Nc1ccccc1)c1ccc([N+](=O)[O-])o1 | 3 | 73% (active) | 95.7% (active) |
| Cc1c(Cl)cc2[nH]c(C(F)(F)F)nc2c1Cl | 8 | 76% (active) | 75.2% (active) |
| Clc1ccccc1/C=C/c1nccc2ccccc12 | -1 | 99% (active) | 60.2% |
| Fc1ccc(NC(=S)SCc2ccc(Cl)cc2)c(F)c1 | 11 | 99% (active) | 99.6% (active) |
| CCCCC(CC)COP(=O)(OCC(CC)CCCC)OCC(CC)CCCC (stereo not given) | 13 | -7% | 10.6% |
| Oc1ccc(O)c2c1CC=C(Cl)C2 | 12 | 57% | 52.9% |
| CC(=O)OCC(OC(C)=O)C(OC(C)=O)C(OC(C)=O)C(COC(C)=O)OC(C)=O (stereo not given) |  |  | 9.3% and -7.9% and -11.8% |

Reference: PubChem BioAssay (NCI)
